Screening data as filed in PubChem BioAssay.
This excerpt belongs to a sample that is enriched for hits.
Shiga inhibitor – blocks Shiga toxin action in Vero cells | Vero cells, Shiga toxin protein synthesis inhibition reporter | inhibition, % at 38.7 µM | 9.2% of 290,000 active; in the data active = inhibition mostly above about 28%, no sharp cut-off; inactive = mostly below about 43%; also: 0% is about no effect
LmPK inh – inhibitors of Leishmania mexicana pyruvate kinase; Q27686; purified LmPK, Kinase-Glo ATP luminescence, 1 h; Potency, µM (titrated, usually from 57.5 µM), inactives show at the top dose activity change, negative = inhibition, hits mostly inhibitors; 0.37% of 290,000 active; AID 1721; also: potency is read from the fitted curve at half-maximal effect; % is scaled to controls: 0 for no effect and ±100 for the full control effect
Target sequence (Q27686 whole entry, looked up): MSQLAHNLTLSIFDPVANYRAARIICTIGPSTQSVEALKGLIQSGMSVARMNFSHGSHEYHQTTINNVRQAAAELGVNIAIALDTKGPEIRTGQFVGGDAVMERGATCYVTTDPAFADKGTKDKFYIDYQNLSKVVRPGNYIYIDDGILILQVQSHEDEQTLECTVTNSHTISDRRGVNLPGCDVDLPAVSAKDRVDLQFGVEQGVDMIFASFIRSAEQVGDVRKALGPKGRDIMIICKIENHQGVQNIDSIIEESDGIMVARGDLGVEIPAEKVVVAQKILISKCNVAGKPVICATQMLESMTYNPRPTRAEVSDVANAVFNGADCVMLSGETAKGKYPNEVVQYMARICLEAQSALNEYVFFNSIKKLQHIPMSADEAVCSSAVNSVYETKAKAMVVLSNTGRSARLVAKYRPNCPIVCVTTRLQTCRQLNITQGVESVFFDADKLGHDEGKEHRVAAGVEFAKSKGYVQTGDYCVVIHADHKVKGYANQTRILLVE
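Purified LmPK (0.1 nM) converted ADP (0.1 mM) to ATP with PEP (0.5 mM) in imidazole buffer pH 7.2 with KCl and MgCl2, 1 h at room temperature. ATP was read by Kinase-Glo luminescence; data normalized to uninhibited and no-enzyme controls.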
TbPYK inhibitor – blocks Trypanosoma brucei pyruvate kinase; Q57TT1; AID 624173; TbPYK enzyme, Kinase-Glo Plus ATP luminescence, 45 min; Potency, µM (doses to about 76.8 µM), without a hit: top-dose activity, negative = inhibition, hits mostly inhibitors; 0.12% of 410,000 active; also: potency is read from the fitted curve at half-maximal effect; % is scaled to controls: 0 for no effect and ±100 for the full control effect; nearly all actives have a fitted effect of over 50% in size
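Enzyme and substrate buffer are dispensed first and compound is pin-transferred. ADP at 130 uM final then starts the reaction, which runs 45 min at room temperature. Detection reagent is added for 10 min before luminescence is imaged.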
Cycloheximide cs – affects cycloheximide protein synthesis inhibition readout, counter-screen | cell reporter, cycloheximide protein synthesis inhibition counterscreen | 12% of 300,000 active | max response, %; in the data active = max response mostly above about 13%, no sharp cut-off; inactive = mostly below about 14%; also: read at 38.3 µM for the half of the compounds with a filed dose; 0% is about no effect
RE007 growth inh – less growth of the S. pombe RE007 Vpr strain. S. pombe RE007 Vpr strain, BacTiter-Glo ATP luminescence, 24 h. Potency, µM (series often up to 92.2 µM), without a hit: at the top dose activity change, negative = less growth, most hits filed as inhibitors. 0.21% of 360,000 active; active = well fitted falling curve with a large enough effect; inconclusive = small, poorly fitted or top-dose-only effect; inactive = no such curve, though single readings can be large or run the other way; also: potency is read from the fitted curve at half-maximal effect; % is scaled to controls: 0 for no effect and ±100 for the full control effect; nearly all actives have a fitted effect of over 50% in size
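Fission yeast RE007 carrying one integrated HIV-1 vpr copy, seeded at OD 0.01 in PMG+AL medium with 23 nL pinned compound. Grown 24 h at 30 degrees; viability read by BacTiter-Glo luminescence after 5 min.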
Giardia FBPA inh – Giardia lamblia aldolase inhibition. A8B2U2. purified Giardia FBPA. Potency, µM (series often up to 59.6 µM), for inactives: at the top dose activity, negative = inhibition, usual class: inhibitors. 0.71% of 290,000 active. AID 2451; also: potency is read from the fitted curve at half-maximal effect; % is scaled to controls: 0 for no effect and ±100 for the full control effect; nearly all actives have a fitted effect of over 55% in size
Target sequence (A8B2U2 whole entry, looked up): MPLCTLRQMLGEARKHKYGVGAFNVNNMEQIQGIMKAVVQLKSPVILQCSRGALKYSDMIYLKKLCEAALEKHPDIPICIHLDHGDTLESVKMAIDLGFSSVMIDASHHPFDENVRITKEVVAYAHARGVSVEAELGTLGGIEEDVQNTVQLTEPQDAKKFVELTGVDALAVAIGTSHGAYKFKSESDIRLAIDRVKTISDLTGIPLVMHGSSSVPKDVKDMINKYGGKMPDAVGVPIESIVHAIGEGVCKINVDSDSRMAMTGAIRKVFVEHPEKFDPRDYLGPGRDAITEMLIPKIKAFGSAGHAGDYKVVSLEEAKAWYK
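40 nM FBPA preincubated 10 min at RT with compound (up to 57.5 uM final), then substrate plus GAPDH/TPI/NAD/arsenate coupling and diaphorase/resazurin added. Fluorescence read after 20 min at RT, 525/598 nm.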
An asterisk follows results filed as active; ? = inconclusive; . = no result shown; + = active, no number; [ ] = another dose, or the depositor's remark. Unless noted, calls follow the shape of the dose curve; as a rule, active = well fitted curve in the direction sought with a large enough effect; inconclusive = small, poorly fitted or top-dose-only effect, or another doubt; inactive = no such curve, though single readings can be large; an effect the other way counts as inactive or inconclusive.

SMILES | Shiga inhibitor | LmPK inh | TbPYK inhibitor | Cycloheximide cs | RE007 growth inh | Giardia FBPA inh
CCOC(=O)c1cnc(Nc2nc3ccccc3o2)nc1C | 67.7* | 14.1µM* | ? | 35.8* | -8.9% | -1.0%
CC(C)(C)C(=O)Nc1cc2nn(-c3ccccc3)nc2cc1Cl | 86.3* | ? | 0.9% | 47.5* | -22.1% | -0.9%
Cc1cccc(-c2nnc(SCC(=O)C(C)(C)C)n2C)c1 | 73.2* | 3.8% | 0.2% | 36.8* | 4.1% | 5.2%
Cc1ccc(NC(=O)c2ccc(OC(F)(F)F)cc2)cc1S(=O)(=O)N(C)C | 8.5 | 1.9% | -8.0% | 12.4* | 12.8% | -11.6%
CC(=O)c1ccc(N=Nc2ccc(N)cc2)cc1 | 55.6* | -23.1% | -2.1% | 28.0* | -23.1% | 3.7%
COc1ccccc1CN1CC[C@@]2(CCCN(C(=O)c3cc(C(F)(F)F)cc(C(F)(F)F)c3)C2)C1 | . | . | 0.0% | . | . | -7.4%
Cc1cc2nc(-c3ccccc3)cc(=O)n2[nH]1 | 31.4 | -1.0% | -7.5% | 21.0 | -6.1% | ?
CCOC(=O)/C(=N\Nc1ccccc1)S(=O)(=O)c1ccccc1 | 25.3 | 6.8% | -1.7% | 22.1 | -2.1% | 0.7%
O=C(Nc1sc2c(c1C(=O)O)CCCC2)c1cccs1 | 127.4* | -14.5% | . | 27.2* | -38.8%[3.69 µM] | -13.1%
COCc1ccc(C(=O)N2CCC(CCC(=O)Nc3cccc(C)c3)CC2)s1 | -17.3 | 0.2% | -5.2% | -3.9 | -11.5% | .
CN1c2ccsc2/C(=N/Nc2ccc(F)cc2)CS1(=O)=O | 53.6 | 0.1% | -5.1% | 26.7* | ? | -11.8%
Cc1cc2c(cc1C)NC(c1c(C)n(C)n(-c3ccccc3)c1=O)C1=C(CC(C)(C)CC1=O)N2 (stereo not drawn) | 39.3* | 3.2% | 0.4% | 18.8* | -7.0% | ?
COc1ccccc1/C=C\C(=O)NCC(=O)N/N=C(/C)c1cccc([N+](=O)[O-])c1 | 8.2 | 4.2% | -0.1% | 8.8 | -3.0% | -2.6%
COc1ccc(C(=O)NC2CC2)cc1OC1CCN(Cc2ccc(F)cc2Cl)CC1 | . | . | -2.3% | . | -13.8% | .
CCCOCC(O)CC(Cc1ccccc1)C(=O)NN (stereo not drawn) | -25.8 | 0.6% | 0.8% | -3.3 | -8.4% | 2.0%
COc1ccc(-c2nnc(N(C)C(=O)c3ccco3)s2)cc1OC | 13.0 | 1.7% | 0.0% | -2.4 | 10.6% | 9.0%
Cc1cc(NC(=O)c2ccc(Cl)cc2)no1 | 58.9* | -0.6% | -1.1% | 31.9* | -1.1% | 0.8%
Cc1cc(Cl)c2oc(C(=O)N(C)Cc3cc(C)[nH]n3)c(C)c2c1 | 11.9 | -7.7% | -9.8% | 9.8 | 2.1% | .
CC(C)(C)OC(=O)NCCc1nnc(S(=O)(=O)Cc2ccc(Cl)cc2Cl)o1 | -4.2 | 2.2% | -9.8% | 19.2* | 13.3% | -3.3%
C[N+](C)(CCCCCC[N+](C)(C)C1c2ccccc2-c2ccccc21)C1c2ccccc2-c2ccccc21 | . | . | 3.0% | . | . | .
CCOC(=O)CNC(=O)N1CCc2cc(S(=O)(=O)N3CCC(C)CC3)ccc21 | . | . | -2.6% | . | . | .
CCc1nnc(NS(=O)(=O)c2ccc(N/C=C\C(=O)c3ccc4ccccc4c3)cc2)s1 | 3.2 | 5.0% | -6.2% | 24.0* | 4.9% | -0.9%
CN(C)C(=O)c1ccc(NC(=O)COC(=O)C2CCN(S(=O)(=O)c3ccc4c(c3)OCCO4)CC2)cc1 | . | . | -6.4% | . | 16.3% | .
COC(=O)C1=CN(c2ccc(C)cc2)C(N)=C(C#N)C1c1ccccc1F (stereo not drawn) | . | . | . | . | 1.3% | .
CC(NC(=O)c1sc2ccccc2c1Cl)C1CCCO1 (stereo not drawn) | 24.1 | -6.2% | -1.2% | 35.6* | -9.7% | 0.3%
SMILES | Shiga inhibitor | LmPK inh | TbPYK inhibitor | Cycloheximide cs | RE007 growth inh | Giardia FBPA inh
O=C(Nc1ccc(NC(=O)c2ccco2)nc1)c1ccco1 | 42.1 | -5.2% | -2.7% | 10.9 | -9.1% | 3.4%
CC1(C(=O)NCc2cccc3ccccc23)CCN1Cc1cccc2c1OCO2 (stereo not drawn) | . | . | 2.0% | . | -10.0%[18.4 µM] | .
CN(CC(=O)NCCc1ccccc1)S(=O)(=O)c1ccc(Br)cc1 | -21.9 | 0.9% | . | 8.2 | -10.4%[3.69 µM] | 5.1%
O=C(Nc1ccon1)Nc1cccc(Cl)c1Cl | 3.3 | 5.7% | -2.7% | 9.6* | -16.6% | 1.3%
O=C(Nc1nc2c(s1)CCc1ccccc1-2)c1cccs1 | 93.8* | 5.4% | -27.4% | 41.2* | 1.9% | -10.0%
COCc1c(C(=O)Nc2ccc(Cl)cc2F)oc2ccccc12 | 185.4* | 1.0%[11.5 µM] | 0.6% | 29.3* | 3.1% | -2.2%
CCn1c(SCc2c(F)cccc2Cl)nnc1-c1ccco1 | 34.0* | 4.3% | -2.7% | 12.4* | -3.3% | -20.9%
Cc1nn(-c2ccccc2)cc1/C=N/NC(N)=S | 39.6* | -12.1% | -0.2% | 13.0 | 2.4% | -17.1%
O=C(NCC1CCCCC1)c1csc([C@@H]2C[C@H](O)[C@@H](CO)O2)n1 | . | . | -11.8% | . | 7.1%[18.4 µM] | .
CCCc1ccc(OCCNC(C)=O)cc1 | 50.0 | 1.2% | -5.8% | 18.9 | 3.2% | 4.0%
COc1cccc(Nc2ncc3nc(C)c(=O)n(CCc4ccccc4)c3n2)c1 | . | . | . | . | . | 5.9%
Cc1ccc(/C=C/C(=O)NC2CCCCCCC2)o1 | 73.6* | -7.1% | 7.94µM* | 40.5* | -91.4% | -17.1%
COc1ccc(CN2CCN(Cc3ccccc3)C(CCO)C2)cc1OC (stereo not drawn) | -2.8 | 7.2% | 0.2% | -1.6 | 20.5% | 4.7%
Cc1ccc(-n2nnc3c(sc4nc(C)c(C)cc43)c2=O)cc1Cl | . | . | -7.0% | . | . | .
CCCCCCC(=O)c1c(C)[nH]c(C(=O)OCC)c1C | 81.5* | -8.4% | 11.8% | 30.3* | -11.6% | -6.3%
CCCCC(=O)Nc1ccc(OCc2cc(=O)n3ccc(C)cc3n2)cc1 | . | . | -5.7% | . | . | .
O=C(CCS(=O)(=O)Cc1ccc(Cl)cc1)NCCc1ccccc1 | 14.9 | -4.3% | 1.0% | 18.8* | 11.1% | 7.4%
Cc1ccc2onc(CC(=O)N3CCN(c4ccccc4)CC3)c2c1 | . | . | 0.2% | . | . | .
O=C(Nc1ccc(F)cc1)c1ccc(CSc2ccc(Cl)cc2)o1 | 1.9 | 3.1% | 0.9% | 7.6 | 0.1% | -6.3%
CCOC(=O)c1cc(C)n(-c2ccccc2)c1C | 52.3* | 2.7% | 0.3% | 49.9* | -11.6% | 7.1%
COc1cccc(Cn2c(=O)n(-c3ccc(C)c(F)c3)c(=O)c3sc4ccccc4c32)c1 | . | . | 0.6% | . | . | .
COc1ccc(CCNC(=O)c2ccc(Cn3c(=O)c4ccccc4n(Cc4cccc(F)c4)c3=O)cc2)cc1OC | . | . | 1.4% | . | . | .
N/C(=N\OC(=O)/C=C/c1ccccc1)c1cccnc1 | 70.0* | -12.6% | 2.3% | 32.2* | -1.7% | 1.6%
COC(=O)c1ccsc1NC(=O)CCc1ccccc1 | 65.0* | -16.3% | 5.0% | 48.3* | -0.9% | 0.6%
Cc1ccc(C)c(OCc2cc(C(=O)N3CCN(c4ccccc4)CC3)no2)c1 | 97.6* | -8.4% | 7.3% | 92.7* | 1.5% | .
O=C(/C=C/c1ccc(Cl)c(Cl)c1)NCCCn1ccnc1 | 50.7* | -3.5% | 0.6% | 25.1* | -4.3% | 6.7%
c1ccc(Sc2ncnc3c2oc2ccccc23)nc1 | 115.3* | 5.2% | -5.3% | 63.6* | -19.2% | 0.3%
